Screens: PubChem BioAssay, National Center for Advancing Translational Sciences (NCATS)
ELG1 genotoxic: qHTS screen for small molecules that induce genotoxicity in human embryonic kidney (HEK293T) cells expressing luciferase-tagged ELG1; HEK293T ELG1-luciferase reporter, luminescence, 16 h; actives 1.3% (n = 330,000); Potency, µM (top dose mostly 46 µM), most hits filed as activators; also: nearly all actives have a fitted effect of over 60% in size
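Reporter readout depends on ELG1 protein level, which increases with genetic stress. After 16 hr compound exposure at 37 °C, luciferase activity was quantified using ONE-Glo.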
Rab9 promoter act: qHTS Assay for Rab9 Promoter Activators; Huh7 Rab9 promoter-luciferase reporter, luminescence, 24 h; Potency, µM (top dose mostly 9.22 µM), hits mostly activators; actives 2.8% (n = 320,000); AID 485297, 2010; also: nearly all actives have a fitted effect of over 60% in size
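Steps: seed 1500 Huh7 Rab9-luc cells per well, rest 2 h at 37 °C; add compound in DMSO; incubate 24 h; add luciferase reagent, 10 min ambient; read luminescence.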
SMN2 splice up: qHTS Assay for Enhancers of SMN2 Splice Variant Expression. HEK293 SMN2-luciferase splicing reporter, luminescence, 30-36 h. Potency, µM (top dose mostly 46.1 µM), usual class: activators. actives 2.8% (n = 210,000). AID 1458, 2008; also: nearly all actives have a fitted effect of over 55% in size
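qHTS luciferase splicing reporter: luminescence rises when SMN2 exon 7 is included in transfected HEK293 cells. Compound exposure lasted 30-36 h at 37C, with 4.5 mM final sodium butyrate as control, followed by a ONE-Glo read.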
NPC1 prom act: qHTS Assay for NPC1 Promoter Activators; Huh7 NPC1 promoter luciferase reporter, 24 h; Potency, µM (top dose mostly 9.22 µM), hits mostly activators; actives 2.4% (n = 320,000); also: nearly all actives have a fitted effect of over 60% in size
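Stable NPC1-promoter luciferase Huh7 line; cpd (DMSO) 24 h, 37 °C, 5% CO2; Amplite luciferase reagent 10 min RT; luminescence readout. qHTS format.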
FLuc counter: qHTS profiling assay for firefly luciferase inhibitor/activator using purifed enzyme and Km concentrations of substrates (counterscreen for miR-21 project) | Luciferin 4-monooxygenase (Photinus pyralis), P08659 | purified FLuc, Km substrates, luminescence inhibition | Potency, µM (doses to about 57.5 µM), most hits filed as inhibitors | actives 6.9% (n = 360,000) | AID 588342, 2011; also: nearly all actives have a fitted effect of over 55% in size
Target sequence (P08659 whole entry, looked up): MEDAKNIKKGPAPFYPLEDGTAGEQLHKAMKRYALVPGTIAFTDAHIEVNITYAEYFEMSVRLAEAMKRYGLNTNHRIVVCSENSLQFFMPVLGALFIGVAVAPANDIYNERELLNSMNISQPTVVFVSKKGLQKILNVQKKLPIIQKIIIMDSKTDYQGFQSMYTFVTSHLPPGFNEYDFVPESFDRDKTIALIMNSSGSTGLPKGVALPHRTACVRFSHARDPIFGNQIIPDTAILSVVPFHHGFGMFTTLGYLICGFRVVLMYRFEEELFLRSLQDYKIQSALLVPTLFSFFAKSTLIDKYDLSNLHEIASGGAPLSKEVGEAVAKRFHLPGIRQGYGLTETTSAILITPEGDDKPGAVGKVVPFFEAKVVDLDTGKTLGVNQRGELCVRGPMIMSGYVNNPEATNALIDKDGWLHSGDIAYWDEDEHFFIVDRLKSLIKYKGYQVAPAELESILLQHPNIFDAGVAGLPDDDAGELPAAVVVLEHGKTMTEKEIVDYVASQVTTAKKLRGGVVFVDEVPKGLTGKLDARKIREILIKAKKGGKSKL
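Biochemical qHTS of compounds, final roughly 60 µM downward over six points, against 10 nM purified firefly luciferase using Km concentrations of substrates (10 uM D-luciferin, 10 uM ATP) in Tris acetate pH 7.5 buffer; luminescence output.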
ELG1 DNA repair: qHTS screen for small molecules that inhibit ELG1-dependent DNA repair in human embryonic kidney (HEK293T) cells expressing luciferase-tagged ELG1; AID 504467, 2011; Potency, µM (top dose mostly 46.1 µM), actives largely listed as inhibitors; HEK293T ELG1-luciferase reporter, luminescence, 16 h; DNA damage induced by 5-fluorouridine; actives 2.3% (n = 330,000); also: nearly all actives have a fitted effect of over 55% in size
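HEK293T cells expressing luciferase-tagged ELG1 (2,000/well) received 5-Fluorouridine plus compound or DMSO for 16 hr at 37 °C. Luciferase was read by ONE-Glo luminescence after 30 min at room temperature.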
Numbers stand for hits; n = inactive; u = inconclusive; x = no result given; [ ] = remark or other dose. Most compounds without a hit are left out; they make up all but 9.2% or so of the library. Calls follow the shape of the dose curve; as a rule, active = well fitted curve in the direction sought with a large enough effect; inconclusive = small, poorly fitted or top-dose-only effect, or another doubt; inactive = no such curve, though single readings can be large; an effect the other way counts as inactive or inconclusive.

SMILES	ELG1 genotoxic	Rab9 promoter act	SMN2 splice up	NPC1 prom act	FLuc counter	ELG1 DNA repair
N=C1C=CC(=C(c2ccc(N)cc2)c2ccc(N)cc2)C=C1	x	x	n[9.22 µM]	x	x	x
Cc1cc(C(=O)COc2ncnc3sccc23)c(C)n1C1CC1	u	u	n	u	n	u
CCS(=O)(=O)Nc1cccc(-c2cn3c(n2)SCC3)c1	n	n	x	n	n	n
CCN1CCN(c2csc3ccc(C)cc3c2=O)CC1	x	x	x	x	12µM	x
c1cc2c(cc1-c1csc(NNC3=NCCCCC3)n1)OCCO2	n	u	n	n	19µM	u
O=C(NCc1ccco1)/C(=C\c1ccco1)NC(=O)c1ccco1	n	n	x	n	n	u
CCOc1ccc(S(=O)(=O)/N=C(/Nc2ccc(OC)cc2)c2ccccc2)cc1	n	n	x	n	n	n
O=C(NC(C(=O)N/N=C/c1ccccc1)c1n[nH]c(=O)c2ccccc12)c1ccccc1 (stereo unspecified)	n	u	x	n	19µM	n
CC(=C\c1ccco1)/C=C1/SC(=S)N(CC(=O)O)C1=O	n	n	x	n	17µM	u
CC(=O)Nc1cccc(NC(=O)c2cc(-c3cccnc3)nc3ccc(Cl)cc23)c1	n	n	n	n	u	20.6µM
COc1cc2c(cc1OC)C(COc1ccc([N+](=O)[O-])cc1)N(C(C)=O)CC2 (stereo unspecified)	n	n	x	n	n	8.2µM
Cc1cc(NCc2ccccn2)n2nc(C)c(-c3ccc(Cl)cc3)c2n1	n	n	x	n	u	26µM
COc1cc(OC)cc(-c2nc3ccccc3s2)c1	u	n	u	n	8.5µM	u
COc1cc(C(=O)Nc2cc(C)c(O)c(-c3nc4cc(Cl)ccc4o3)c2)cc(OC)c1OC	x	x	n	x	n	x
COc1cccc(C(=O)N2CCCC(Nc3ccc(C)c(C)c3)C2)c1 (stereo unspecified)	n	n	x	n	n	n
CCN(CC)S(=O)(=O)c1ccc(O)c(C(=O)OCC(=O)NC23CC4CC(CC(C4)C2)C3)c1	n	x	x	x	x	n
COc1ccc(CNc2nc3c(c(=O)n(C)c(=O)n3C)n2Cc2ccccc2Cl)cc1	x	x	n	x	n	x
CC(C)CNS(=O)(=O)c1ccccc1C(=O)N1CCCCC1	n	n	n	n	n	u
Clc1ccc(CSc2nnc(-c3ccc4c(c3)OCO4)o2)cc1	n	n	n	n	u	n
Cc1ccc2oc(C(=O)Nc3cc(C)on3)c(C)c2c1	u	2.51µM	x	3.16µM	0.757µM	u
COc1ccccc1-c1nc2c(c(SCC(=O)Nc3ccc(C)c(C)c3)n1)Cc1c(CO)cnc(C)c1O2	x	x	x	x	n	x
O=C(Nc1ccccc1N1CCN(c2ccccc2)CC1)c1ccccc1	n	n	n	n	n	n
Cc1ccc([N+](=O)[O-])c(NC2OC(CO)C(O)C2O)c1 (stereo unspecified)	n	n	n	n	n	n
COc1cccc(-c2cc(C(=O)N3CCN(C(=O)c4ccco4)CC3)on2)c1	n	n	x	n	n	n
O=C(/C=C/c1cccc([N+](=O)[O-])c1)Nc1ccccn1	n	2.8µM	n	u	n	u
SMILES	ELG1 genotoxic	Rab9 promoter act	SMN2 splice up	NPC1 prom act	FLuc counter	ELG1 DNA repair
O=C(/C=C/c1ccc([N+](=O)[O-])cc1)c1ccco1	n	n	x	n	n	n
CNc1oc(/C=C/c2ccccc2)nc1C#N	u	3.2µM	11µM	u	2.7µM	u
O=C(C1=C(O)C(=O)N(Cc2cccnc2)C1c1ccccn1)c1cccs1 (stereo unspecified)	n	n	n	n	n	n
Cc1c(C(=O)NCc2cccnc2)oc2ccc(S(=O)(=O)N3CCC4(CC3)OCCO4)cc12	n	n	n	n	n	23µM
O=C(Nc1nnc(-c2ccccc2Cl)o1)c1cccnc1	u	u	u	u	19µM	u
CCc1cccc(NC(=O)CN2c3ccccc3S(=O)(=O)c3ccccc32)c1	x	x	x	x	n	x
O=C(NC1=NCCS1)c1cc(-c2cccc(Br)c2)nc2ccccc12	n	n	n	n	11µM	u
CN(C)/C=C/C(=O)c1cnc(-c2cccc(Cl)c2)s1	u	1.3µM	14µM	3.2µM	12µM	u
O=C(N/C(=C/c1cccc([N+](=O)[O-])c1)C(=O)N1CCCCC1)c1ccco1	n	n	x	n	n	u
Cc1ccc(C(=O)Nc2ccccc2C(=O)O)cc1NC(=O)COc1c(C)cccc1C	n	n	n	n	13µM	n
Cc1cc(C)nc(N/N=C/c2cccc3ccccc23)n1	n	n	n	n	12µM	u
Cc1ccc2c(c1)c1c(c(=O)n(Cc3ccccc3)c(=O)n1Cc1cccc(F)c1)n2C	x	x	x	x	n	x
O=C(O)c1cccc(N/N=C/c2cc(Br)cc(Br)c2O)c1	u	2.8µM	n[1.84 µM]	u	24µM	u
CCOc1ccc(S(=O)(=O)N2CCC(C(=O)NCC3CCCO3)CC2)cc1 (stereo unspecified)	n	n	x	n	n	n
Cc1ccc(C(=O)Nc2onc3c2CCCC3)cc1	x	x	2.5µM	x	0.3µM	x
O=C(Nc1ccc2nsnc2c1)c1cccs1	n	n	n	n	n	u
O=C(CC1N=C2c3ccccc3N=C(SCc3ccc(F)cc3)N2C1=O)NC1CCCCC1 (stereo unspecified)	x	x	x	x	n	x
O=C(Nc1nnc(C2CC2)s1)c1cccs1	u	3.16µM	x	2.82µM	u	u
COc1ccccc1NC(=O)NCc1ccc2c(c1)OCO2	n	n	n	n	n	n
Nc1nc2nccc(-c3ccc(Cl)cc3)n2n1	u	u	n	u	12µM	u
N#Cc1ccc(NC(=O)Nc2ccc(Cl)cc2)cc1	n	n	n	n	u	u
CC(C)NC(=O)NC(=O)COc1ccc(Br)cc1Br	3.26µM	2µM	2.51µM	1µM	1.2µM	u
O=C(Nc1ccnn1C1CCN(C(=O)c2cc(Cl)ccc2F)CC1)C1CCOC1 (stereo unspecified)	n[9.26 µM]	n	x	n	n	n
Clc1ccc(-c2noc(CN3CCCCC3)n2)cc1	x	x	n[9.22 µM]	x	x	x
